Laboratory results as given in PubChem BioAssay (NCI).
This is part of a sample that, as a whole, favours compounds with a hit. Of some 83,000 tested, about 20% had one in any assay.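 48-hour exposure, single concentration, 96-well plates; percent growth endpoint where 0 means no net growth. Active: below 10.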 Values without a mark were called inactive. Activity calls are given as the source filed them.

Experiments:
Assay in all cases: NCI-60 one-dose screen, 48 h (100 = growth as untreated, 0 = no growth, -100 = all killed)
Conditions in all cases: 10 µM unless noted
DU-145 prostate = tested on: DU-145 prostate
MALME-3M melanoma = tested on: MALME-3M melanoma
MDA-MB-231 breast = tested on: MDA-MB-231 breast
RXF 393 renal = tested on: RXF 393 renal
SF-268 CNS = tested on: SF-268 CNS
SF-295 CNS = tested on: SF-295 CNS
SF-539 CNS = tested on: SF-539 CNS
UACC-257 melanoma = tested on: UACC-257 melanoma
M14 melanoma = tested on: M14 melanoma
HCT-15 colon = tested on: HCT-15 colon
HT29 colon = tested on: HT29 colon
SNB-75 CNS = tested on: SNB-75 CNS
SNB-19 CNS = tested on: SNB-19 CNS
U251 CNS = tested on: U251 CNS
PC-3 prostate = tested on: PC-3 prostate
SK-MEL-5 melanoma = tested on: SK-MEL-5 melanoma
UACC-62 melanoma = tested on: UACC-62 melanoma
LOX IMVI melanoma = tested on: LOX IMVI melanoma
SK-MEL-28 melanoma = tested on: SK-MEL-28 melanoma

C=C1C(=O)O[C@H]2[C@H]1CC/C(COC(=O)c1cccc3ccccc13)=C\CC[C@@]1(C)O[C@@H]21
growth (DU-145 prostate): -95.1% (active) | growth (MALME-3M melanoma): -74.5% (active) | growth (MDA-MB-231 breast): -67.7% (active) | growth (RXF 393 renal): -89.6% (active) | growth (SF-268 CNS): -66.4% (active) | growth (SF-295 CNS): 47.8% | growth (SF-539 CNS): -93.1% (active) | growth (UACC-257 melanoma): -13.9% (active) | growth (M14 melanoma): -58.7% (active) | growth (HCT-15 colon): -46.9% (active) | growth (HT29 colon): -84.2% (active) | growth (SNB-75 CNS): 29% | growth (SNB-19 CNS): 10.5% | growth (U251 CNS): -83.7% (active) | growth (PC-3 prostate): -70.9% (active) | growth (SK-MEL-5 melanoma): -89% (active) | growth (UACC-62 melanoma): -76.9% (active) | growth (LOX IMVI melanoma): -92.2% (active) | growth (SK-MEL-28 melanoma): -56.7% (active)

C=C1C(=O)O[C@H]2[C@H]1CC/C(COC(=O)c1cc(OC)c(OC)c(OC)c1)=C\CC[C@@]1(C)O[C@@H]21
growth (DU-145 prostate): -23.8% (active) | growth (MALME-3M melanoma): -57.7% (active) | growth (MDA-MB-231 breast): -39% (active) | growth (RXF 393 renal): -87.8% (active) | growth (SF-268 CNS): 16.5% | growth (SF-295 CNS): 51% | growth (SF-539 CNS): -48.3% (active) | growth (UACC-257 melanoma): -41.3% (active) | growth (M14 melanoma): -36.7% (active) | growth (HCT-15 colon): -42.8% (active) | growth (HT29 colon): -80.2% (active) | growth (SNB-75 CNS): 45.9% | growth (SNB-19 CNS): 30.5% | growth (U251 CNS): 9.17% (active) | growth (PC-3 prostate): 18.6% | growth (SK-MEL-5 melanoma): -23.8% (active) | growth (UACC-62 melanoma): -50.7% (active) | growth (LOX IMVI melanoma): -94.9% (active) | growth (SK-MEL-28 melanoma): -36.5% (active)

COc1ccccc1S(=O)(=O)Nc1ccc2c3c(cc(-c4ccoc4)nc13)C(=O)N2C
growth (DU-145 prostate): 86.5% | growth (MALME-3M melanoma): 71.3% | growth (MDA-MB-231 breast): 62.8% | growth (RXF 393 renal): 85.3% | growth (SF-268 CNS): 84.1% | growth (SF-295 CNS): 56.9% | growth (SF-539 CNS): 63.2% | growth (UACC-257 melanoma): 58.7% | growth (M14 melanoma): 53.1% | growth (HCT-15 colon): 66.6% | growth (HT29 colon): 43.8% | growth (SNB-75 CNS): 16.6% | growth (SNB-19 CNS): 75.9% | growth (U251 CNS): 77.9% | growth (PC-3 prostate): 66.9% | growth (SK-MEL-5 melanoma): 56.6% | growth (UACC-62 melanoma): 38.3% | growth (LOX IMVI melanoma): 51.9% | growth (SK-MEL-28 melanoma): 75.6%

C=C1C(=O)O[C@H]2[C@H]1CC/C(COC(=O)c1ccc(C#N)cc1)=C\CC[C@@]1(C)O[C@@H]21
growth (DU-145 prostate): 18.4% | growth (MALME-3M melanoma): -22.4% (active) | growth (MDA-MB-231 breast): 2.94% (active) | growth (RXF 393 renal): -47.7% (active) | growth (SF-268 CNS): 56.8% | growth (SF-295 CNS): 73.3% | growth (SF-539 CNS): -32.3% (active) | growth (UACC-257 melanoma): 52.2% | growth (M14 melanoma): 15.6% | growth (HCT-15 colon): -7.25% (active) | growth (HT29 colon): -4.64% (active) | growth (SNB-75 CNS): 77.3% | growth (SNB-19 CNS): 47.7% | growth (U251 CNS): 40.6% | growth (PC-3 prostate): 50.6% | growth (SK-MEL-5 melanoma): 42.9% | growth (UACC-62 melanoma): -25.2% (active) | growth (LOX IMVI melanoma): -81.4% (active) | growth (SK-MEL-28 melanoma): 3.18% (active)

FC(F)(F)c1cn(CCN2CCOCC2)c2ncnc(Cl)c12
growth (DU-145 prostate): 57.8% | growth (MALME-3M melanoma): 111% | growth (MDA-MB-231 breast): 63.8% | growth (RXF 393 renal): 82.9% | growth (SF-268 CNS): 67.5% | growth (SF-295 CNS): 96.5% | growth (SF-539 CNS): 87% | growth (UACC-257 melanoma): 84% | growth (M14 melanoma): 38% | growth (HCT-15 colon): 14.9% | growth (HT29 colon): 72.7% | growth (SNB-75 CNS): 78.1% | growth (SNB-19 CNS): 22.5% | growth (U251 CNS): 71.2% | growth (PC-3 prostate): 28.1% | growth (SK-MEL-5 melanoma): 42.5% | growth (UACC-62 melanoma): 53.2% | growth (LOX IMVI melanoma): -63.9% (active) | growth (SK-MEL-28 melanoma): 72.4%

CC(=O)c1cc2c(c(O)c1C)C(=O)C(=O)c1c(O)cccc1-2
growth (DU-145 prostate): -94.8% (active) | growth (MALME-3M melanoma): -83.1% (active) | growth (MDA-MB-231 breast): -79.3% (active) | growth (RXF 393 renal): -90.2% (active) | growth (SF-268 CNS): -45.8% (active) | growth (SF-295 CNS): -82.5% (active) | growth (SF-539 CNS): -98.3% (active) | growth (UACC-257 melanoma): -95.7% (active) | growth (M14 melanoma): -87.7% (active) | growth (HCT-15 colon): -61.3% (active) | growth (HT29 colon): -15.5% (active) | growth (SNB-75 CNS): -98.2% (active) | growth (SNB-19 CNS): -85.9% (active) | growth (U251 CNS): -94.5% (active) | growth (PC-3 prostate): -26.4% (active) | growth (SK-MEL-5 melanoma): -97.9% (active) | growth (UACC-62 melanoma): -71.6% (active) | growth (LOX IMVI melanoma): -49.2% (active) | growth (SK-MEL-28 melanoma): -87.2% (active)

COc1ccc(SC2c3ccc(O)cc3Oc3nc(N)c(C#N)c(N)c32)cc1 (configuration not stated)
growth (DU-145 prostate): 93.1% | growth (MALME-3M melanoma): 99.3% | growth (MDA-MB-231 breast): 101% | growth (RXF 393 renal): 122% | growth (SF-268 CNS): 57.3% | growth (SF-295 CNS): 76.8% | growth (SF-539 CNS): 52.1% | growth (UACC-257 melanoma): 106% | growth (M14 melanoma): 105% | growth (HCT-15 colon): 85% | growth (HT29 colon): 101% | growth (SNB-75 CNS): 84.7% | growth (SNB-19 CNS): 78.6% | growth (U251 CNS): 60.9% | growth (PC-3 prostate): 56.1% | growth (SK-MEL-5 melanoma): 55.7% | growth (UACC-62 melanoma): 105% | growth (LOX IMVI melanoma): 33.7% | growth (SK-MEL-28 melanoma): 106%

C=C1C(=O)O[C@H]2[C@H]1CC/C(COC(=O)c1ccccc1)=C\CC[C@@]1(C)O[C@@H]21
growth (DU-145 prostate): 6.11% (active) | growth (MALME-3M melanoma): -65% (active) | growth (MDA-MB-231 breast): -37.1% (active) | growth (RXF 393 renal): -84% (active) | growth (SF-268 CNS): 41% | growth (SF-295 CNS): 60.8% | growth (SF-539 CNS): -65.5% (active) | growth (UACC-257 melanoma): 30% | growth (M14 melanoma): -31.9% (active) | growth (HCT-15 colon): -66.1% (active) | growth (HT29 colon): -62.7% (active) | growth (SNB-75 CNS): 68.8% | growth (SNB-19 CNS): 33.1% | growth (U251 CNS): 26.8% | growth (PC-3 prostate): 35% | growth (SK-MEL-5 melanoma): 12% | growth (UACC-62 melanoma): -66.9% (active) | growth (LOX IMVI melanoma): -88.6% (active) | growth (SK-MEL-28 melanoma): -33.9% (active)
